# Bioassay records: PubChem BioAssay, National Center for Advancing Translational Sciences (NCATS)
# ATXN2 expr inh: inhibitors of ATXN2 expression; HEK-293 ATXN2-luciferase reporter, luminescence, 24 h; hit rate 0.72% among 360,000; Potency, µM (titrated, usually from 57 µM), usual class: inhibitors; further: nearly all actives have a fitted effect of over 55% in size
#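 qHTS (up to 57 uM final) was run with 24 h compound exposure of reporter cells at 37 °C. Each well was multiplexed: SteadyGlo luminescence measured ATXN2-luciferase expression after a fluorogenic Gly-Phe-AFC viability readout (25 uM final).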
# Nrf2 block: Nrf2 pathway inhibition; A549 ARE-Fluc reporter, luciferase luminescence, 18-24 h; Potency, µM (doses to about 46 µM), hits mostly inhibitors; hit rate 2.1% among 360,000; further: nearly all actives have a fitted effect of over 60% in size
#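 In this cell-based qHTS, ARE-driven firefly luciferase in A549 cells reports Nrf2 activity; the luminescent signal after BugLite lysis is the measured value, with a prior CellTiter-Fluor read for cell health.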
# HepG2 viability: kills HepG2 cells in TGF-b inhibitor counter-screen. HepG2 CAGA-GFP viability, ATP luminescence, 18 h. Potency, µM (titrated, usually from 46.1 µM), most hits filed as cytotoxic. hit rate 0.76% among 410,000. AID 588856
#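 HepG2 CAGA-GFP cells (1000/well, DMEM with 1% FBS) received compound, then TGF-beta at 500 pg/mL final, and were incubated 18 hours at 37 degrees C. Viability was read by CellTiter-Glo luminescence. Media-only wells were set as complete cell-killing and DMSO as no toxicity.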
# A549 tox: kills or reduces viability of A549 cells in Nrf2 counter-screen. Potency, µM (highest dose often 46 µM), usual class: inhibitors. AID 504648. hit rate 0.16% among 390,000. A549 ARE-Fluc cells, CellTiter-Fluor viability, 18-24 h
#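 A549 ARE_Fluc cells in 5% FBS OPTI-MEM were exposed to compounds in concentration-response for 18-24 h at 37 deg C. Viability was read by CellTiter-Fluor fluorescence (Ex 405/Em 525) after 30 min, before the luciferase read.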
# TGFb SMAD3 inh: TGF-b pathway inhibition | HepG2 CAGA-GFP TGF-b/SMAD3 reporter, GFP fluorescence, 18 h; TGF-beta stimulated, 500 pg/mL final | AID 588855 | hit rate 1.2% among 410,000 | Potency, µM (titrated, usually from 46.1 µM), most hits filed as inhibitors; further: nearly all actives have a fitted effect of over 65% in size
#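 HEPG2 CAGA-GFP, 1000 cells/well; 2 h settle, 37 C; cpd via pin tool; TGF-b 500 pg/mL final; 18 h, 37 C; GFP imaging ex488/em500-530; %Activity normalised to -TGF-b and +DMSO controls; CRC fit, curve class.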
# S2 tox: cell viability loss in ATXN counter-screen; S2 cells (HEK-293 line with an ATXN2-luciferase reporter) viability, CellTiter-Fluor protease fluorescence, 24 h; Potency, µM (titrated, usually from 56.7 µM), actives largely listed as cytotoxic; hit rate 0.49% among 400,000; AID 651635; further: nearly all actives have a fitted effect of over 40% in size
# Hits are given with their value; 0 = inactive; ? = inconclusive; - = not tested or not shown; ! = a repeat was not active; [ ] = remark or other dose. Only some compounds are listed: those with a hit (about 3.8% of all), similar ones and a draw of the others. The call rests on the fitted dose curve; in most records, active means well fitted curve in the direction sought with a large enough effect; inconclusive means small, poorly fitted or top-dose-only effect, or another doubt; inactive means no such curve, though single readings can be large; an effect the other way counts as inactive or inconclusive.
SMILES,ATXN2 expr inh,Nrf2 block,HepG2 viability,A549 tox,TGFb SMAD3 inh,S2 tox
COc1ccc(-n2c(SCc3ccccn3)nc3c(c2=O)SCC3)cc1OC,0,0,20µM,0,0,0
COc1cc(NC(=O)CSc2cc(=O)n(C)c3ccccc23)cc(OC)c1OC,0,20.6µM,0,0,0,0
O=C(CCNC(=O)c1ccco1)Nc1ccc(OC(F)F)cc1,0,0,0,0,0,0
COc1cc(-c2nc3cnccn3c2Nc2ccc(C(C)C)cc2)ccc1O,?,0[9.27 µM],11.2µM!,0,11.2µM,?
COc1ccc(CNC(=O)Cn2c(=O)nc(-c3ccccc3F)c3cc(Cl)ccc32)cc1OC,-,-,0,16µM,0,-
CC(C)[C@H](NC(=O)N1c2ccccc2NC(=O)[C@@H]1C(C)C)C(=O)N[C@H](Cc1ccccc1)C(=O)O,0,0,0,0,0,0
O=C1c2[nH]nc(-c3ccccc3O)c2C(c2ccc(Cl)cc2)N1Cc1ccco1 (stereo unspecified),-,0,16µM,0,?,-
Cc1ccc(NC(=O)Nc2cccc([N+](=O)[O-])c2)cc1F,0,?,0,?,?,0
NC(Cc1ccccc1)C(O)c1ccco1 (stereo unspecified),-,0,0,0,0,-
CN(C)S(=O)(=O)c1cccc(NC(=O)CSc2nncn2C)c1,0,0,0,0,0,0
C(=NN=C1c2ccccc2-c2ccccc21)c1c[nH]c2ccccc12,0,0,0,?,?,18.9µM
CC1(C)CC2CC(C)(CN2S(=O)(=O)c2ccc(F)cc2F)C1 (stereo unspecified),0,0,0,0,0,0
COc1ccc(C(=O)N2CCCCC2CCN2CCOCC2)cc1 (stereo unspecified),-,0,0,0,0,-
CCOC(=O)c1c(C)nc2c(c1-c1ccc(Cl)cc1)C(=O)CC(C)(C)C2,0,?,0,0,0,0
Cc1ccc(S(=O)(=O)N2CCN(c3nc(-c4cccs4)nc4c3ncn4COC(=O)C(C)(C)C)CC2)cc1,-,0,-,0,-,-
C=C(NC(=O)C(=C)NC(=O)c1csc(C2=NC3c4csc(n4)C4NC(=O)c5csc(n5)C(C(C)(O)C(C)O)NC(=O)C5CSC(=N5)/C(=C/C)NC(=O)C(C(C)O)NC(=O)c5csc(n5)C3(CC2)NC(=O)C(C)NC(=O)C(=C)NC(=O)C(=C)NC(=O)C(C(C)C)NC2C=Cc3c(C(C)O)cc(nc3C2O)C(=O)OC4C)n1)C(N)=O (stereo unspecified),?,?,0,?,8.9µM,2.7µM
CCCCNC(=O)C[C@@H]1C[C@@]2(C(=O)OC)CCCCC=C2N(Cc2ccc(Cl)cc2Cl)C1=O,?,-,-,-,-,31.6µM
CN(C)c1ccc(-c2noc(C3CCN(S(=O)(=O)c4cccc(Cl)c4)CC3)n2)cc1,0,-,0,0,0,0
Nc1c(C(=O)NCC2CCCO2)sc2nc3c(c(-c4ccco4)c12)CC/C3=C\c1ccco1 (stereo unspecified),0,0,0,0,18µM,0
COC(=O)c1cc(S(=O)(=O)N2CCN(Cc3ccccc3)CC2)cn1C,0,0,0,0,0,-
COc1ccccc1NS(=O)(=O)c1ccc(C(=O)N2CCCC(C(F)(F)F)C2)cc1 (stereo unspecified),0,23µM,0,0,0,0
CC(=O)/C=C/c1ccc2c(c1)S(=O)(=O)N(C1CCCC1)[C@H]2CC(C)=O,-,-,10µM,-,7.1µM,-
Cc1nnc(N/N=C\c2ccc(-c3cccc(C(=O)O)c3)o2)n1N,?,0,7.1µM,0,10µM,0
Cn1cc([N+](=O)[O-])c(C(=O)Nc2ccc(-c3nc4ccccc4[nH]3)cc2)n1,0,0,0,0,?,0
O=C(Nc1cccnc1)c1ccc(COc2ccccc2Br)cc1,-,13µM,0,0,?,?
COc1cc2ccccc2cc1C(=O)OCC(=O)N(CC(C)C)c1c(N)n(Cc2ccccc2)c(=O)[nH]c1=O,0,0,0,0,?,0
